The text below walks through data of the supplement of paper PMC9801561.

Assay [1] deals with Escherichia coli Nissle 1917. Description: area under OmniLog respiration curve over 48 h (OmniLog units x h); higher = more growth / nutrient utilisation; extreme values may be limits of the assay. The conditions noted are these: incubation: 48 h, 37 °C.
Assay [2] deals with Escherichia coli Nissle 1917. Description: DuctApe activity index of respiration/growth curve (0 no growth to 9 maximum) (index 0-9); higher = more growth / nutrient utilisation, active = 3 or more; extreme values may be limits of the assay. The following applies: incubation: 48 h, 37 °C.
The mark [3] stands for this setting: nutrient role: C-Source, amino acid.
Setting [4] is: nutrient role: sole nitrogen source (pyruvate carbon).
Setting [5] is: nutrient role: C-Source, carbohydrate.
Setting [6] is: nutrient role: sole phosphorus source (pyruvate carbon).
Setting [7] is: nutrient role: sole sulfur source (pyruvate carbon).

The structures appear in SMILES notation. ± gives the standard deviation of the averaged measurements.
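For DuctApe activity index of respiration/growth curve (0 no growth to 9 maximum) in this document: biolog PM4 phosphorus and sulfur plates, tetrazolium violet dye reduction read in the OmniLog every 15 min, kinetic curves scored by DuctApe, each plate run in triplicate.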

In the case of `N[C@@H](Cc1ccccc1)C(=O)O` [L-Phenylalanine], the figures for the “area under OmniLog respiration curve” value in assay [1] (setting [3]) and in assay [1] (setting [4]) were 8.61 ± 5.9 and 4290 ± 1100, respectively. Moreover, the DuctApe activity index in assay [2] (setting [3]) is 0 (inactive); in assay [2] (setting [4]), 6 (active).

Regarding `O=C(O)[C@@H]1CCCN1` [L-Proline], the “area under OmniLog respiration curve” value is 8520 ± 530 in assay [1] (setting [3]) and 4840 ± 1100 in assay [1] (setting [4]). Further, the results for the DuctApe activity index in assay [2] (setting [3]) and in assay [2] (setting [4]) were 8.67 (active) and 6 (active), respectively.

Take `O=P(O)(O)O[C@H]1O[C@H](CO)[C@@H](O)[C@H](O)[C@H]1O` [D-Glucose-1-Phosphate]: the entries for the “area under OmniLog respiration curve” value in assay [1] (setting [5]) and in assay [1] (setting [6]) were 8850 ± 750 and 8060 ± 560, respectively. The DuctApe activity index in assay [2] (setting [5]) is 8.67 (active); in assay [2] (setting [6]), 8.33 (active).

On to `Nc1ncnc2c1ncn2[C@@H]1O[C@H](CO)[C@@H](O)[C@H]1O` [Adenosine], for which the “area under OmniLog respiration curve” value in assay [1] (setting [5]) is 9110 ± 480; in assay [1] (setting [4]), 6810 ± 990. Also, the figures for the DuctApe activity index in assay [2] (setting [5]) and in assay [2] (setting [4]) were 8.67 (active) and 7.33 (active), respectively.

Take `NC(=O)[C@H]1O[C@@H](O)[C@H](O)[C@@H](O)[C@@H]1O` [Glucuronamide]: the “area under OmniLog respiration curve” value in assay [1] (nutrient role: C-Source, amide) came out at 33.5 ± 50; in assay [1] (setting [4]) it was 2520 ± 1200. In addition, the DuctApe activity index in assay [2] (nutrient role: C-Source, amide) was 0.333 (inactive); in assay [2] (setting [4]), 4.33 (active).

As to `NCC(=O)N[C@@H](CCC(=O)O)C(=O)O`, the “area under OmniLog respiration curve” value in assay [1] (setting [3]) was determined as 7660 ± 620; in assay [1] (setting [4]) it was 7640 ± 1700. Also, the DuctApe activity index in assay [2] (setting [3]) was 7.67 (active); in assay [2] (setting [4]), 8 (active).

Consider `N[C@@H](Cc1c[nH]cn1)C(=O)O` [L-Histidine], for which the “area under OmniLog respiration curve” value in assay [1] (setting [3]) and in assay [1] (setting [4]) was 4.72 in each case. Moreover, the DuctApe activity index in assay [2] (setting [3]) and in assay [2] (setting [4]) was 0 (inactive) in each case.

On to `N[C@@H](CCO)C(=O)O` [L-Homoserine], for which the entries for the “area under OmniLog respiration curve” value in assay [1] (setting [3]) and in assay [1] (setting [4]) were 4.72 and 546 ± 600, respectively. The DuctApe activity index in assay [2] (setting [3]) is 0 (inactive); in assay [2] (setting [4]) it was 1.33 (inactive).

In the case of `O=C[C@H](O)[C@@H](O)[C@H](O)[C@H](O)COP(=O)(O)O` [D-Glucose-6-Phosphate], the “area under OmniLog respiration curve” value in assay [1] (setting [5]) was found to be 10100 ± 940; in assay [1] (setting [6]), 8680 ± 490. In addition, the DuctApe activity index in assay [2] (setting [5]) was 9 (active); in assay [2] (setting [6]), 8.67 (active).

Turning to `CSCC[C@H](NC(=O)CN)C(=O)O`, the results for the “area under OmniLog respiration curve” value in assay [1] (setting [4]) and in assay [1] (setting [7]) were 5710 ± 1300 and 5820 ± 90, respectively. Further, the DuctApe activity index in assay [2] (setting [4]) and in assay [2] (setting [7]) was 7 (active) throughout.

In the case of `O=C1CC[C@@H](C(=O)O)N1` [L-Pyroglutamic acid], the entries for the “area under OmniLog respiration curve” value in assay [1] (setting [3]) and in assay [1] (setting [4]) were 6.07 ± 1.2 and 4.72, respectively. The DuctApe activity index in assay [2] (setting [3]) and in assay [2] (setting [4]) was 0 (inactive) each time.

With `N[C@@H](CS)C(=O)O` [L-Cysteine], the “area under OmniLog respiration curve” value in assay [1] (setting [4]) came out at 9700 ± 1400; in assay [1] (setting [7]), 7230 ± 260. The DuctApe activity index was 8.67 (active) in assay [2] (setting [4]) and 7.33 (active) in assay [2] (setting [7]).

As for `O=c1[nH]cnc2c1ncn2[C@@H]1O[C@H](CO)[C@@H](O)[C@H]1O` [Inosine], the entries for the “area under OmniLog respiration curve” value in assay [1] (setting [5]) and in assay [1] (setting [4]) were 9540 ± 290 and 24.8 ± 35, respectively. For the same compound, the DuctApe activity index in assay [2] (setting [5]) is 9 (active); in assay [2] (setting [4]) it was 0 (inactive).

Turning to `CC(=O)N[C@@H]1[C@@H](O)[C@H](O)[C@@H](CO)O[C@@H]1O` [N-Acetyl-D-Glucosamine], the “area under OmniLog respiration curve” value in assay [1] (setting [5]) came to 7820 ± 520; in assay [1] (setting [4]) it was 1070 ± 1100. Further, the DuctApe activity index was 8 (active) in assay [2] (setting [5]) and 2.33 (inactive) in assay [2] (setting [4]).

With `C[C@@H](O)[C@H](N)C(=O)O` [L-Threonine], the “area under OmniLog respiration curve” value was 7940 ± 380 in assay [1] (setting [3]) and 3190 ± 1200 in assay [1] (setting [4]). In addition, the DuctApe activity index is 8 (active) in assay [2] (setting [3]) and 5 (active) in assay [2] (setting [4]).

In the case of `O=c1ccn([C@@H]2O[C@H](CO)[C@@H](O)[C@H]2O)c(=O)[nH]1` [Uridine], the “area under OmniLog respiration curve” value in assay [1] (setting [5]) was determined as 9200 ± 570; in assay [1] (setting [4]) it was 8.86 ± 7.2. Besides, the DuctApe activity index was 8.67 (active) in assay [2] (setting [5]) and 0 (inactive) in assay [2] (setting [4]).

With `N[C@H](CC(=O)O)C(=O)O` [D-Aspartic acid], the figures for the “area under OmniLog respiration curve” value in assay [1] (setting [3]) and in assay [1] (setting [4]) were 48 ± 53 and 4.72, respectively. Moreover, the figures for the DuctApe activity index in assay [2] (setting [3]) and in assay [2] (setting [4]) were 0.667 (inactive) and 0 (inactive), respectively.

For `N[C@@H](CC(=O)O)C(=O)O` [L-Aspartic acid], the “area under OmniLog respiration curve” value in assay [1] (setting [3]) was 8900 ± 710; in assay [1] (setting [4]), 8720 ± 1400. Further, the DuctApe activity index in assay [2] (setting [3]) is 8.67 (active); in assay [2] (setting [4]) it was 8.33 (active).

As to `CC(=O)N[C@@H]1C(O)O[C@H](CO)[C@@H](O)[C@@H]1O` (stereo partly drawn) [N-Acetyl-D-Mannosamine], the “area under OmniLog respiration curve” value in assay [1] (setting [5]) is 7300 ± 450; in assay [1] (setting [4]) it was 1040 ± 740. The DuctApe activity index is 7.67 (active) in assay [2] (setting [5]) and 2.33 (inactive) in assay [2] (setting [4]).

Consider `NCCCCN` [Putrescine], for which the “area under OmniLog respiration curve” value in assay [1] (nutrient role: C-Source, amine) was found to be 13.7 ± 8.1; in assay [1] (setting [4]) it was 31.6 ± 46. Also, the DuctApe activity index in assay [2] (nutrient role: C-Source, amine) was 0 (inactive); in assay [2] (setting [4]), 0 (inactive).

For `NC(=O)C[C@H](N)C(=O)O` [L-Asparagine], the entries for the “area under OmniLog respiration curve” value in assay [1] (setting [3]) and in assay [1] (setting [4]) were 8660 ± 760 and 8770 ± 1400, respectively. Also, the DuctApe activity index in assay [2] (setting [3]) and in assay [2] (setting [4]) was 8.67 (active) in each case.

For `NCCC[C@H](N)C(=O)O` [L-Ornithine], the “area under OmniLog respiration curve” value was determined as 34.5 ± 27 in assay [1] (setting [3]) and 2670 ± 1300 in assay [1] (setting [4]). Also, the DuctApe activity index in assay [2] (setting [3]) is 0 (inactive); in assay [2] (setting [4]), 4 (active).

For `N[C@H]1C(O)O[C@H](CO)[C@@H](O)[C@@H]1O` (stereo partly drawn) [D-Glucosamine], the “area under OmniLog respiration curve” value was 8060 ± 400 in assay [1] (setting [5]) and 2180 ± 1100 in assay [1] (setting [4]). Also, the DuctApe activity index was 8 (active) in assay [2] (setting [5]) and 3.33 (active) in assay [2] (setting [4]).

In the case of `C[C@H](N)C(=O)O` [L-Alanine], the “area under OmniLog respiration curve” value came out at 8160 ± 580 in assay [1] (setting [3]) and 7330 ± 1200 in assay [1] (setting [4]). Further, the DuctApe activity index in assay [2] (setting [3]) and in assay [2] (setting [4]) was 8 (active) throughout.

`CC(N)=O` [Acetamide]: the “area under OmniLog respiration curve” value in assay [1] (nutrient role: C-Source, amide) is 9.31 ± 7.2; in assay [1] (setting [4]) it was 26.4 ± 38. Besides, the DuctApe activity index was 0 (inactive) in assay [2] (nutrient role: C-Source, amide) and 0 (inactive) in assay [2] (setting [4]).

For the compound `NCCCC[C@H](N)C(=O)O` [L-Lysine], the “area under OmniLog respiration curve” value in assay [1] (setting [3]) is 10.5 ± 10; in assay [1] (setting [4]), 301 ± 240. In addition, the DuctApe activity index in assay [2] (setting [3]) was 0 (inactive); in assay [2] (setting [4]), 1 (inactive).

With `O=P(O)(O)OC[C@H](O)CO` (racemic) [DL-a-Glycerol Phosphate], the “area under OmniLog respiration curve” value came to 7910 ± 780 in assay [1] (setting [5]) and 9010 ± 860 in assay [1] (setting [6]). Also, the DuctApe activity index in assay [2] (setting [5]) was 7.67 (active); in assay [2] (setting [6]) it was 8.67 (active).

`N[C@@H](CCC(=O)O)C(=O)O` [L-Glutamic acid]: the “area under OmniLog respiration curve” value was found to be 7390 ± 830 in assay [1] (setting [3]) and 7860 ± 1300 in assay [1] (setting [4]). Moreover, the DuctApe activity index in assay [2] (setting [3]) was 7.67 (active); in assay [2] (setting [4]), 8 (active).

For `NCC(=O)O` [Glycine], the “area under OmniLog respiration curve” value stood at 4.72 in assay [1] (setting [3]) and 4420 ± 1100 in assay [1] (setting [4]). The values for the DuctApe activity index in assay [2] (setting [3]) and in assay [2] (setting [4]) were 0 (inactive) and 6 (active), respectively.

Consider `Cc1cn([C@H]2C[C@H](O)[C@@H](CO)O2)c(=O)[nH]c1=O` [Thymidine], for which the figures for the “area under OmniLog respiration curve” value in assay [1] (setting [5]) and in assay [1] (setting [4]) were 9560 ± 710 and 4.72, respectively. Further, the results for the DuctApe activity index in assay [2] (setting [5]) and in assay [2] (setting [4]) were 8.67 (active) and 0 (inactive), respectively.
